Screening results (PubChem BioAssay)
These entries were drawn from the full list.
aSyn 5UTR act: Activators via SNCA 5'UTR binding, MLPCN. alpha-synuclein 5'UTR reporter, activators screen. activity score, % (tested at 7.5 µM), hits read low. 300,000 tested, 7.1% active; in the data active = activity score below about -60%
A number is an active result; . = inactive.

SMILES	aSyn 5UTR act
CCOC(=O)c1cc(-c2ccc(/C=C3/C(=O)N(c4ccc(C(=O)O)cc4)N=C3C)o2)ccc1Cl	-76
COc1cccc(NC(=O)c2cccc(C)c2[N+](=O)[O-])c1	-75.8
COc1cc(OC)c(C(=O)/C=C/c2ccccc2)c(O)c1O	-92
COC(=O)c1ccc(-c2nc(-c3ccc(Br)o3)no2)cc1	-108
Cc1ccc(NC(=O)/C=C/c2ccc(Cl)cc2)nc1	-158
C/C(=N\NC(=O)c1ccccc1)c1ccc(NC(=O)c2cccs2)cc1	-108
Cn1cccc1C1C=C(c2ccc(C(C)(C)C)cc2)Nc2ncnn21 (stereo not drawn)	-114
Cc1cccc2nc3c(nc12)-c1ccccc1C3=O	-106
Cc1cccc(-c2nnc(NC(=O)c3ccco3)s2)c1	-124
CC(=O)Nc1c(O)nc(SCC(=O)Nc2ccc(C(C)=O)cc2)[nH]c1=O	-156.6
CCc1nccn1CCC(=O)N1CCCC(N2CCN(c3cccc(Cl)c3)CC2)C1 (stereo not drawn)	-67
O=[N+]([O-])c1ccccc1/C=N/Nc1nccnc1Cl	-184
Cc1ccc(Nc2nc(-c3cccnc3)cs2)cc1Cl	-175
COc1ccc2oc(=O)c(-c3nnc(N)s3)cc2c1	-97
O=C(NCc1ccccc1)C1=C[C@@H](c2csc3ccccc23)C[C@@H](OCCCCO)O1	.
O=C(N/N=C/c1cn(-c2cccs2)nc1-c1ccccc1)c1ccc(O)cc1	-65
O=C(Nc1cc([N+](=O)[O-])ccc1F)c1cccs1	-70
COc1ccccc1N=Nc1[nH]c2ccc(C)cc2c1O	-168.8
CCOC(=O)N1CCN(c2nc(-c3ccc(OC)cc3)no2)CC1	-88
O=C(CCCc1ccccc1)N1CCN(C2CCCCC2)CC1	-115
O=C(Nc1ccccc1F)C1COc2ccccc2O1 (stereo not drawn)	-91
COc1ccc(/C=C/C(=O)Nc2cc(C)nn2-c2nc3ccccc3[nH]2)cc1	-85
Cc1[nH]n(-c2ccccc2)c(=O)c1C=NCc1ccco1	-114
CCSc1nnc(NC(=O)c2ccccc2)s1	-94.5
O=[N+]([O-])c1ccc2c(c1)nc1n2CCN(c2ccccc2)C1	-125
SMILES	aSyn 5UTR act
COC(=O)c1c(-c2ccc(F)cc2)csc1NC(=O)C1CCCO1 (stereo not drawn)	-85
O=C(COC(=O)CC1CCCC1)Nc1cc2c(cc1Cl)C(=O)c1ccccc1C2=O	-169
CC(C)(C)c1ccc(C(=O)NCCN2CCOCC2)cc1	-189.7
CCc1ccc(-c2ccc(SCc3ccccn3)nn2)cc1	-143
c1cc2c(cc1C1=NNC(=NC3CC3)SC1)OCCO2	.
O=C(CNC(=S)NC(=O)C1CCCCC1)c1ccccc1	-126
CCOc1cc(C2c3c(n[nH]c3C)C(=O)N2c2ccc(Br)cc2)ccc1O (stereo not drawn)	-62
Cc1ccc2nc(-c3ccccn3)c(NC3CCCC3)n2c1	-165
O=C(Nc1ccccc1)C1Cc2ccccc2CN1C(=O)c1ccco1 (stereo not drawn)	-114
COc1cccc(NC(=O)c2cnsn2)c1	-97.1
COc1ccc(OCc2cccc(C(=O)Nc3cc(C)on3)c2)cc1	.
COc1cc(OC)cc(C(=O)Nc2ccc(N3CCN(C(=O)c4cccs4)CC3)cc2)c1	-180
CN(C(=O)c1ccco1)c1nnc(-c2ccc(F)cc2)s1	-200
COc1cccc2[nH]c3c(N4CCCC(C)C4)ncnc3c12 (stereo not drawn)	-143
Cc1nc(NC(=S)NC(=O)c2cccs2)ccc1Br	-161
CC(C)(C)C(=O)Nc1ccc(NC(=O)c2ccco2)nc1	.
CC1CCN(c2nc(/C=C/c3ccccc3)nc3ccccc23)CC1	-87
Cc1nc2ccccc2n1/N=C/c1ccc([N+](=O)[O-])o1	-172
O=C(COc1ccc(F)c(Cl)c1)c1ccc[nH]1	-71
Cc1ccc(C2NC(=O)c3c(sc4c3CCN(C)C4)N2)s1 (stereo not drawn)	-72
COc1ccc(Oc2cnc3ccccc3n2)cc1	-65
CSc1ccc(-c2sc(Nc3ccccc3)n[n+]2-c2ccc(F)cc2)cc1	-143.4
O=C(Nc1ccc(Br)cn1)c1ccc(Br)s1	-198
COc1ccccc1OCCSc1nnnn1C1CCCCC1	-81
c1ccc2[nH]c(CSc3nc4ccccc4o3)nc2c1	-77.7
SMILES	aSyn 5UTR act
CCc1ccc2nc3sc(C(=O)O)cc3cc2c1	-81
COc1ccc(/C=C/C(=O)Nc2cccnc2Cl)cc1	-224
O=C(Nc1ccc(Nc2ccccc2)cc1)Nc1ccccc1Cl	-227
C/C(=N/N1CCN(c2ccccc2)CC1)c1cccc([N+](=O)[O-])c1	-70
Cn1c2c(c(=O)n(C)c1=O)C(C(F)(F)F)(C(F)(F)F)N=C(c1ccc(Cl)cc1)N2	.
CC(=O)Nc1ccc(S(=O)(=O)N(Cc2cccnc2)Cc2cc3ccc(C)cc3[nH]c2=O)cc1	.
CCn1nc(C)c(C(=O)Nc2cc(Oc3cc(C)cc(C)c3)cc([N+](=O)[O-])c2)c1C	.
COc1cccc(-c2nc(-c3ccccn3)no2)c1	.
O=[N+]([O-])c1ccccc1OCCOc1ccccc1[N+](=O)[O-]	-138.5
O=C(NCCC1=CCCCC1)c1cnccn1	-114
Nc1ccc(C#Cc2ccc3oc4ccccc4c(=O)c3c2)cc1	-66.3
COC(=O)c1cccc(Nc2ncnc3ccc(C)cc23)c1	-88
O=c1c2ccccc2oc2ccc(-c3ccc4[nH]ccc4c3)cc12	-154
CCc1cccc(NC(=O)c2sc3nc4n(c(=O)c3c2C)CCC4)c1	-136.5
COc1cc2[nH]c(C(=O)N3CCc4ccccc43)cc2c(OC)c1OC	-93
O=C(Nc1nccs1)c1ccc(-c2ccc([N+](=O)[O-])cc2)o1	-141
CC(=O)c1cccc(NC(=S)NC(=O)c2ccc(Br)cc2)c1	-143
Cc1cccc(CC(=O)NCC2CCCCC2)c1	-71
Cc1cc(C(=O)COc2ccccc2[N+](=O)[O-])c(C)n1C1CC1	-131
CCCCOc1ccc(C(=O)Nc2ccncc2)cc1	-123.3
COC(=O)c1c(NC(=O)/C=C/c2ccco2)sc2c1CCC2	-143
CN(C(=O)COC(=O)/C=C/c1ccccc1[N+](=O)[O-])c1ccccc1	-68.7
COc1cccc(/C=N/n2c(=O)[nH]c3ccccc32)c1OC	-164
Cc1cccc2c3nc4ccccc4nc3n(C)c12	-77.9
COc1ccc(NC(=O)c2cc(F)c(F)cc2Cl)cc1Cl	-92.9
SMILES	aSyn 5UTR act
CCSc1nsc(NC(=O)Nc2ccc(F)cc2F)n1	-138
CC(C)OCCCNc1ncnc2c1[nH]c1ccccc12	-178.4
CC(/C=C/c1ccccc1F)=N\NC(=O)C(C)C	-78.2
S=C(Nc1ccc(Br)cc1)NC1CCCCC1	-119
COc1ccc(-c2cn(CC3CCCCC3)nn2)cc1	-120
O=C(NCc1ccc(F)cc1)c1c2c(nc3ccccc13)CCC2	-71
O=C(Cn1ncc(N2CCOCC2)c(Br)c1=O)c1ccc(Cl)cc1	-111
O=C(Nc1ccc2c(c1)C(=O)NC2=O)c1ccc2ncsc2c1	-63
O=C(Nc1cccc(N2CCCC2)c1)c1cccs1	-66
Cc1cc(SCC(=O)N/N=C/c2ccc(O)c(O)c2O)c(C)cc1Br	.
Cc1ccccc1/C=C\c1nc2ccccc2c(=O)[nH]1	-142
CCOc1cccc2cc(-c3nnc(NCc4ccco4)s3)c(=O)oc12	-171
O=C(CSc1ccc(-c2ccccc2)nn1)N1CCCCC1	-155
O=C(NCC1CCCO1)c1cc(-c2ccc(Cl)cc2Cl)on1 (stereo not drawn)	-164
CC1CCCCN1Cc1c(O)ccc2c(=O)c(-c3ccc(Cl)cc3)coc12 (stereo not drawn)	-68
COc1ccc(C2=NOC(C(=O)NCC(C)C)C2)cc1 (stereo not drawn)	-106.7
Cc1cc(C)c2nc3sc(C(=O)N4CCOCC4)c(N)c3cc2c1	.
